Only some compounds are listed: those with a hit (about 11% of all), similar ones and a draw of the others.
Luciferase inh – Photinus pyralis luciferase inhibition. P08659. purified P. pyralis luciferase, luminescence, biochemical. hit rate 2.5% among 76,000. AID 1347043. Potency, µM (top dose mostly 115 µM), most hits filed as inhibitors; active = well fitted curve in the direction sought with a large enough effect; inconclusive = small, poorly fitted or top-dose-only effect, or another doubt; inactive = no such curve, though single readings can be large; an effect the other way counts as inactive or inconclusive; also: nearly all actives have a fitted effect of over 65% in size
Target sequence (P08659 whole entry, looked up): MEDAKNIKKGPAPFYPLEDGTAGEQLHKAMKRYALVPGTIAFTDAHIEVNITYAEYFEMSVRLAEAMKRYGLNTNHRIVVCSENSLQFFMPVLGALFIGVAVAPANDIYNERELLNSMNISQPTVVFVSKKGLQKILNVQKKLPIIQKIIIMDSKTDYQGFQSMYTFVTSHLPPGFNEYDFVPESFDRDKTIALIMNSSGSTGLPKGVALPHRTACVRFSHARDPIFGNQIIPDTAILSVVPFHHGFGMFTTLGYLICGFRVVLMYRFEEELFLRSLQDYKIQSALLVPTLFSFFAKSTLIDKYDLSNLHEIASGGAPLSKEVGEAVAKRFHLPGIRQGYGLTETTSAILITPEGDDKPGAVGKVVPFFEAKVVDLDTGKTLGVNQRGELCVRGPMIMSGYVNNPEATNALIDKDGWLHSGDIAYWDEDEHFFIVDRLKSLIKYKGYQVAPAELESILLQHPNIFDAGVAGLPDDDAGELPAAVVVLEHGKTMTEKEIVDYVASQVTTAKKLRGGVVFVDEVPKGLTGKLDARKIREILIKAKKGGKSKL
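Purified P. pyralis luciferase (10nM final) in 50mM Tris acetate pH 7.5, 10mM Mg acetate, 0.01% Tween-20, 0.05% BSA with 10uM D-luciferin and 10uM ATP. Compounds titrated qHTS. Luminescence imaged on CCD.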
NPR1 antag – antagonists of human natriuretic peptide receptor Npr1. HEK293 hNpr1 GloSensor cGMP, ANP-stimulated luminescence. Potency, µM (series often up to 46.3 µM), usual class: inhibitors. hit rate 1.6% among 76,000; also: nearly all actives have a fitted effect of over 60% in size
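Compound pre-incubated 30 min at room temperature on GloSensor-loaded HEK293 cells stably carrying hNpr1 and the pGS-40F cGMP biosensor. Stimulation uses hNppA at 0.1 nM final; luminescence is taken at baseline and 20 min post-agonist.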
NIH3T3 tox – kills NIH 3T3 cells | Potency, µM (highest dose often 96.7 µM), actives largely listed as inhibitors | hit rate 4.3% among 94,000 | NIH 3T3 viability, CellTiter-Glo ATP luminescence, 48-72 h; active = well fitted curve in the direction sought with a large enough effect; inconclusive = small, poorly fitted or top-dose-only effect, or another doubt; inactive = no such curve, though single readings can be large; an effect the other way counts as inactive or inconclusive; also: nearly all actives have a fitted effect of over 55% in size
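Cells were seeded at 400 per well, treated with pin-transferred compound, and kept 48 or 72 hr at 37 °C before CellTiter-Glo addition and luminescence imaging of cellular ATP.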
HEK293 tox – cytotoxic compounds in HEK 293 cells; HEK 293 viability, ATP luminescence (CellTiter-Glo), 48-72 h; Potency, µM (doses to about 115 µM), most hits filed as inhibitors; hit rate 6.6% among 94,000; active = well fitted curve in the direction sought with a large enough effect; inconclusive = small, poorly fitted or top-dose-only effect, or another doubt; inactive = no such curve, though single readings can be large; an effect the other way counts as inactive or inconclusive; also: nearly all actives have a fitted effect of over 60% in size
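Pintool-delivered compounds were incubated with HEK 293 cells (250 cells/well) at 37 degree Celsius for 48 or 72 hr. ATP-dependent luminescence (CellTiter-Glo) then reported remaining viable cells.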
NPR1 antag cnf – confirmation of human Npr1 natriuretic peptide receptor antagonists. shares compounds with NPR1 antag. HEK293 hNpr1 cGMP GloSensor luminescence, ANP-stimulated. Potency, µM (series often up to 57.6 µM), usual class: inhibitors. hit rate 76% among 1,400; also: nearly all actives have a fitted effect of over 70% in size
NPR2 antag – hNpr2 antagonism, selectivity versus Npr1; shares compounds with NPR1 antag; HEK293 hNpr2 GloSensor cGMP luminescence, CNP-stimulated; Potency, µM (highest dose often 57.6 µM), most hits filed as inhibitors; hit rate 67% among 1,400; also: nearly all actives have a fitted effect of over 70% in size
FLuc inh counter – counter-screen for Npr1 antagonists: firefly luciferase inhibitors; AID 1347047; purified FLuc enzyme, luminescence, Km substrate; shares compounds with NPR1 antag; hit rate 0.7% among 1,400; Potency, µM (series often up to 57.6 µM), hits mostly inhibitors; active = well fitted curve in the direction sought with a large enough effect; inconclusive = small, poorly fitted or top-dose-only effect, or another doubt; inactive = no such curve, though single readings can be large; an effect the other way counts as inactive or inconclusive
GloSensor cGMP – counter-screen for Npr1 antagonists: GloSensor control cell line; shares compounds with NPR1 antag; HEK293 GloSensor cGMP, SNP-stimulated, luminescence; Potency, µM (series often up to 57.6 µM), usual class: inhibitors; hit rate 69% among 1,400; AID 1347051; also: nearly all actives have a fitted effect of over 70% in size
Numbers stand for hits; – = inactive; ? = inconclusive; · = no result given. Unless noted, calls follow the shape of the full dose curve.

SMILES	Luciferase inh	NPR1 antag	NIH3T3 tox	HEK293 tox	NPR1 antag cnf	NPR2 antag	FLuc inh counter	GloSensor cGMP
CCCC1=Nc2cc(C(=O)NCCc3ccc(OC)c(OC)c3)ccc2Sc2ccccc21	–	?	?	?	?	?	–	?
O=C(NCc1ccccc1)c1nc2c(o1)CCN(Cc1ccc(F)cc1F)CC2	–	25µM	71µM	100µM	40µM	35µM	–	40µM
O=C1CC2(CCN(C(=O)C3CCCN3C(=O)c3ccc(F)cc3)CC2)Oc2ccccc2N1 (stereo not given)	·	·	–	–	·	·	·	·
COc1cccc(N2C(=O)NC(=NC3CCCCC3)C23CCN(C(=O)c2ccccc2OC)C3)c1 (stereo not given)	·	·	–	–	·	·	·	·
O=C(Cc1ccccn1)N1CCC2(CC1)CC(c1cccc(C(F)(F)F)c1)=NO2	·	·	–	?	·	·	·	·
COc1ccc(NC(=O)N2CCCC(c3noc(COc4ccccc4)n3)C2)c(C)c1 (stereo not given)	–	?	–	?	24.3µM	?	–	21.7µM
COc1cccc(Cn2c(=O)c(-c3noc(C)n3)c3n(c2=O)CCCCC3)c1	–	–	–	–	·	·	·	·
CC(=O)Nc1ccc(S(=O)(=O)N2Cc3ccccc3OC3(CCN(C(=O)NC(C)C)CC3)C2)cc1	·	·	–	–	·	·	·	·
CCc1cccc(NC(=O)Cn2c(N(C)Cc3ccccc3)nc(C)cc2=O)c1	–	8.9µM	?	?	11µM	12µM	–	9.7µM
O=C(C[C@@H]1CCNC[C@@H]1Cc1cc(CC2CCCCC2)on1)NCc1ccccc1	–	14.1µM	31.6µM	?	19.8µM	28µM	–	17.7µM
COC(=O)CNC(=O)C1CCN(c2nccc(Nc3ccccc3F)n2)CC1	·	·	–	–	·	·	·	·
CNC(=O)c1cc(C)nc2onc(C3CCCN(C(=O)c4ccc(OC)cc4)C3)c12 (stereo not given)	·	·	–	–	·	·	·	·
CCc1nc2c(c(-c3ccc(O)cc3)n1)CCN(C(=O)Cc1ccc(OC)cc1)CC2	·	·	–	–	·	·	·	·
CCOc1ccccc1C(=O)N1CCC(n2cc(-c3nc(-c4ccccc4)no3)nn2)CC1	–	?	?	40µM	24µM	?	–	?
O=C(Nc1ccc(F)c(F)c1)c1cc2n(n1)CC(c1ccc(Br)cc1)OC2 (stereo not given)	–	?	?	?	24.3µM	?	–	?
O=C(Nc1ccc(Cl)cc1Cl)c1ccc2cc[nH]c2n1	·	·	–	–	1.71µM	2.7µM	0.152µM	2.41µM
O=C(NCc1ccccc1)c1nc2c(o1)CCN(Cc1ccc(F)cc1)CC2	–	?	?	?	35µM	35µM	–	35µM
O=C(c1ccc(Oc2ccccc2)cc1)N1CCOCC12CCN(Cc1ccccc1)CC2	–	–	?	?	·	·	·	·
O=C1[C@@H]2C[C@@H](CN2Cc2ccccc2)Oc2ccccc2N1CC1CC1	–	–	?	?	·	·	·	·
O=C(NCc1ccc(F)c(F)c1)C1CN(C2CCCC2)C(=O)N1 (stereo not given)	·	·	–	–	·	·	·	·
O=C(NC1CC1)c1ccc2nc(-c3cccnc3Cl)oc2c1	·	·	–	–	·	·	·	·
Cc1ccccc1CC(=O)N1CCN(C(=O)c2nnn3c2COC(c2ccc(Cl)cc2)C3)CC1 (stereo not given)	–	14µM	35µM	28µM	19µM	22µM	–	19µM
CC(=O)N1CCC(N2C[C@H](O)C[C@H]2c2nc(-c3ccccc3)no2)CC1	–	–	–	–	·	·	·	·
